PKM2 act: increases activity of human pyruvate kinase M2; 0.34% of 260,000 active; P14618; Potency, µM (highest dose often 57.5 µM), without a hit: at the top dose activation, hits mostly activators; purified PKM2, Kinase-Glo ATP luminescence, activation; response scale: 0% is enzyme alone, no compound; note: potency is the fitted concentration of half-maximal effect; nearly all actives have a fitted effect of over 55% in size
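ATP formation by purified human PK-M2, quantified via coupled luciferase luminescence after 1 h at room temperature with 0.1 mM ADP and 0.5 mM PEP final.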
LDHA block: inhibitors of human lactate dehydrogenase A | 0.15% of 480,000 active | activity change, % (values are at about 110 or 230 µM) | purified LDHA, NADH/diaphorase-resazurin fluorescence; stronger effect = lower value | P00338; in the data active = activity change below about -30%; inconclusive = mostly about -25% to -30%;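 note: plate controls were DMSO wells for no effect and wells without enzyme for full effect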
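Human LDH5 at 2 nM final in Tris HCl pH 7.4 with 0.06 mM NADH and 0.2 mM pyruvate, reacted 5 minutes at room temperature. Remaining NADH coupled via diaphorase/resazurin; resorufin fluorescence read at 0 and 20 minutes, normalized to enzyme-free and DMSO wells.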
TrxR1 substrate: substrates of rat thioredoxin reductase 1. O89049. purified TrxR1 substrate turnover, NADPH consumption readout. Potency, µM (highest dose often 114 µM), for the others: top-dose activity change, negative = substrate turnover. 0.01% of 390,000 active; note: potency is the fitted concentration of half-maximal effect; nearly all actives have a fitted effect of over 50% in size
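Rat TrxR1, dispensed at 90 nM, was prereduced with 400 uM NADPH (final) for 5 min at ~22 deg C, then incubated with compound 15 min before 400 uM selenite. A first-read NADPH fluorescence drop versus no-compound background flagged substrates.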
GLS inhibitor: blocks human kidney-isoform glutaminase activity | 0.21% of 410,000 active | O94925 | GLS enzymatic activity, qHTS titration | Potency, µM (titrated, usually from 45.5 µM), inactives show top-dose activity change, negative = inhibition, hits mostly inhibitors; note: potency is the fitted concentration of half-maximal effect
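Read-out is an Amplex red fluorescence increase coupled through glutamate oxidase and HRP, measured before and after 30 min room-temperature incubation. hKGA is in 45 mM KH2PO4 (pH 8.2) with 0.02% Tween-20; glutamine added as 1mM solution.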
IDH1 R132H inh: human IDH1 R132H inhibition; O75874; IDH1-R132H enzyme, NADPH consumption, diaphorase/resazurin fluorescence; Potency, µM (series often up to 76.6 µM), inactives show at the top dose activity change, negative = inhibition, most hits filed as inhibitors; 0.093% of 390,000 active; note: potency is the fitted concentration of half-maximal effect; nearly all actives have a fitted effect of over 65% in size
Target sequence (O75874 whole entry R132H, stated change not applied): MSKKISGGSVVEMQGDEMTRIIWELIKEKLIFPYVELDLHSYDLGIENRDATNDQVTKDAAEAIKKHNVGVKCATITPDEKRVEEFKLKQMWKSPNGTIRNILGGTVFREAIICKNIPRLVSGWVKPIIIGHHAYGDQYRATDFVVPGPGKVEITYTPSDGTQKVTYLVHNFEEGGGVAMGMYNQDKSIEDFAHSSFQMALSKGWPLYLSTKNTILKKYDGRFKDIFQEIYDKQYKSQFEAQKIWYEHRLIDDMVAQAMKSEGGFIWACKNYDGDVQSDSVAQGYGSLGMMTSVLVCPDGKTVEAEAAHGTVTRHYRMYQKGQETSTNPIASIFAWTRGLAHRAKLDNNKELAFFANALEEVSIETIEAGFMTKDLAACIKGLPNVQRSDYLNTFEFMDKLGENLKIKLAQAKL
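IDH1-R132H (0.5 ug/mL) preincubated 30 min with compound, then NADPH (0.016 mM) and alpha-KG (2 mM) added; 80 min at RT, pH 7.5. Remaining NADPH coupled via diaphorase/resazurin to fluorescence (540/590 nm); concentration-response curves normalized to no-enzyme control.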
rTrxR1 inhibitor: blocks rat thioredoxin reductase 1. O89049. recombinant rTrxR1, NADPH fluorescence consumption, selenite substrate. Potency, µM (top dose mostly 114 µM), for inactives: top-dose activity change, negative = inhibition, usual class: inhibitors. 1% of 390,000 active; note: potency is the fitted concentration of half-maximal effect; nearly all actives have a fitted effect of over 65% in size
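Rat TrxR1 (90 nM in the dispensed reagent) was pre-reduced with 400 uM NADPH for 5 min at room temperature, then incubated with compound for 15 min. After 400 uM selenite was added, NADPH fluorescence (Ex 340/Em 450 nm) was followed for 8 min.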
An asterisk follows results filed as active; [ ] = remark or other dose. Most compounds without a hit are left out; they make up all but 1.4% or so of the library. Unless noted, calls come from the whole dose curve; as a rule, active = well fitted curve in the direction sought with a large enough effect; inconclusive = small, poorly fitted or top-dose-only effect, or another doubt; inactive = no such curve, though single readings can be large; an effect the other way counts as inactive or inconclusive. Unless noted, % is set by controls: 0 for no effect and ±100 for the full control effect.

`CC1CC(C)CN(C(=O)c2ccc(-c3ccc([N+](=O)[O-])cc3)o2)C1` (stereo not given) gave LDHA block 1, TrxR1 substrate -1%, GLS inhibitor -1%, IDH1 R132H inh -2% and rTrxR1 inhibitor 18µM*.
`COc1ccc(Nc2nc3cc(C)ccc3nc2NS(=O)(=O)c2ccc(C)cc2)cc1` gave LDHA block -1.
For O=C(NNc1cccc(Cl)n1)c1c(F)cccc1F the results were PKM2 act 1%, LDHA block -6, TrxR1 substrate 6%[57.1 µM], GLS inhibitor 7.9µM*, IDH1 R132H inh -6% and rTrxR1 inhibitor 4%[57.1 µM].
For O=C1C2C3C=CC(CO)(O3)C2C(=O)N1c1ccccc1-c1ccccc1 (stereo not given) the results were PKM2 act 32µM*, LDHA block -1, TrxR1 substrate 8%, GLS inhibitor 37%, IDH1 R132H inh 0% and rTrxR1 inhibitor 0.89µM*.
`COc1ccc(-c2c[nH]c3c(SCC(=O)Nc4ccc(OC)c(OC)c4)ncnc23)cc1` gave LDHA block -5.
O=C(c1cccnc1)N1CCN(Cc2ccccc2Br)CC1 was read as PKM2 act -1%, LDHA block -31*, TrxR1 substrate 12%[57.1 µM], GLS inhibitor -12%, IDH1 R132H inh 2% and rTrxR1 inhibitor 10%[57.1 µM].
Cc1cc(SCC(=O)OCC(=O)N2CCN(C(=O)c3ccco3)CC2)c(C)cc1Br was read as PKM2 act 25µM*, LDHA block -10, TrxR1 substrate 16%[57.1 µM], GLS inhibitor 6%, IDH1 R132H inh 5% and rTrxR1 inhibitor -6%.
O=C(c1cc(=O)[nH]c2ccccc12)N1CCN(Cc2ccccc2)CC1 was read as LDHA block 4.
Nc1nc(CN2CCN(C(=O)c3cccc(F)c3)CC2)nc2ccccc12 was read as LDHA block 4.
`Cc1cccc(N2C(=O)CC(Sc3ccccc3C(=O)O)C2=O)c1` (stereo not given) gave PKM2 act inconclusive, LDHA block -2, TrxR1 substrate -3%, GLS inhibitor 9%, IDH1 R132H inh 6% and rTrxR1 inhibitor 56µM*.
CC(Sc1cc(Cl)ccc1Cl)C(=O)NC(C)(C)C (stereo not given) was read as LDHA block 1.
`NS(=O)(=O)c1cc(Br)c2c(c1)S(=O)(=O)NCN2` gave LDHA block -37*, GLS inhibitor 1% and IDH1 R132H inh -4%.
For CCOC(=O)C1=C(C)N(c2ccc(C)cc2)C(=O)/C1=C\c1ccc(O)c(OC)c1 the results were PKM2 act -2%, LDHA block 15, TrxR1 substrate 4%, GLS inhibitor 18%, IDH1 R132H inh 8% and rTrxR1 inhibitor 18µM*.
COc1ccc(S(=O)(=O)N2CCCN(CCC(=O)Nc3cccc(C(F)(F)F)c3)CC2)cc1 was read as PKM2 act 12%, LDHA block -5, TrxR1 substrate -7%, GLS inhibitor -5%, IDH1 R132H inh 2% and rTrxR1 inhibitor -8%.
`CN(C)c1ccc(N2C(=O)CC(Sc3ccccc3C(=O)O)C2=O)cc1` (stereo not given) gave PKM2 act 11%, LDHA block -6, TrxR1 substrate -9%, GLS inhibitor 34%, IDH1 R132H inh 8% and rTrxR1 inhibitor 79µM*.
Screening CCCc1cc(=O)oc2cc(C)cc(OCC(=O)Nc3ccccn3)c12 returned LDHA block 0, TrxR1 substrate 17%, GLS inhibitor -4%, IDH1 R132H inh 3% and rTrxR1 inhibitor 27%.
For COc1ccc(NC(=O)CSc2ccc(-c3ccco3)nn2)cc1OC the results were PKM2 act 18%, LDHA block 10, TrxR1 substrate -2%, GLS inhibitor -4%, IDH1 R132H inh 1% and rTrxR1 inhibitor 35µM*.
COc1ccc(C(=O)/C(C#N)=C\c2cc(Br)c(O)c(OC)c2)cc1 was read as LDHA block 12.
For C=C(C)C(=O)Nc1cccc(C2=NOC3(C2)C[C@H](C(N)=O)N(C(=O)c2ccccc2C(=O)c2ccccc2)C3)c1 (stereo not given in full) the results were PKM2 act -9%, LDHA block 6, TrxR1 substrate 5%[57.1 µM], GLS inhibitor 14µM*, IDH1 R132H inh 5% and rTrxR1 inhibitor 9%[57.1 µM].
Screening NNC(=O)CN1C(c2ccccc2)=Nc2ccc(Br)cc2C1c1ccccc1 (stereo not given) returned PKM2 act -7%, LDHA block 2, TrxR1 substrate -18%[57.1 µM], GLS inhibitor -11%, IDH1 R132H inh -24% and rTrxR1 inhibitor 5%[57.1 µM].
`O=C1/C(=C/c2ccncc2)SC(=S)N1Nc1ccccc1` gave PKM2 act 6%, LDHA block 11, TrxR1 substrate -7%[57.1 µM], GLS inhibitor 8.9µM*, IDH1 R132H inh -23% and rTrxR1 inhibitor 4.5µM*.
COC(=O)c1ccc(NS(=O)(=O)c2c(C)cc(C)cc2C)cc1 was read as LDHA block 3.
Screening Oc1cccc(C2c3[nH]c4ccccc4c3CCN2Cc2ccc3c(c2)CCO3)c1 (stereo not given) returned PKM2 act 0%, LDHA block -7, TrxR1 substrate 7%[57.1 µM], GLS inhibitor -10%, IDH1 R132H inh -4% and rTrxR1 inhibitor 13%[57.1 µM].
Screening CCOC(=O)CSc1[nH]c2cc(OC)ccc2c1[N+](=O)[O-] returned PKM2 act 10%, LDHA block -3, TrxR1 substrate 12%[57.1 µM], GLS inhibitor 2%, IDH1 R132H inh 2% and rTrxR1 inhibitor -53%.
For CC1CCCCC1NC(=O)NC(=O)CCl (stereo not given) the results were PKM2 act 1%, LDHA block 1, TrxR1 substrate 5%, GLS inhibitor -1%, IDH1 R132H inh 6% and rTrxR1 inhibitor 40µM*.
For COc1cccc(CNC(=O)Nc2cccs2)c1 the results were PKM2 act 27%, LDHA block -11, TrxR1 substrate -2%, GLS inhibitor 28%, IDH1 R132H inh -1% and rTrxR1 inhibitor 12%.
For Cc1ccc(/C=c2/sc3nnc(-c4ccccc4Cl)n3c2=O)o1 the results were PKM2 act 8.9µM*, LDHA block 12, TrxR1 substrate -7%, GLS inhibitor -21%, IDH1 R132H inh 2% and rTrxR1 inhibitor inconclusive.
COc1ccc(CN(C(=O)/C=C/c2ccco2)C2CCS(=O)(=O)C2)cc1 (stereo not given) was read as PKM2 act inconclusive, LDHA block 0, TrxR1 substrate 13%[11.4 µM], GLS inhibitor 4%, IDH1 R132H inh -1% and rTrxR1 inhibitor -87%.
